Source: PubChem BioAssay AID588579 (National Center for Advancing Translational Sciences (NCATS), 2011)
Where “and” joins values, the source holds several entries; their conditions need not be identical. Equal values may be shown once. About 2,200 (0.55%) of roughly 400,000 compounds were called active. Inconclusive results (about 1%) are left out. Calls come from the whole dose curve; as a rule, active = well fitted inhibition curve with a large enough effect; inconclusive = small, poorly fitted or top-dose-only effect, or another doubt; inactive = no such curve, though single readings can be large or run the other way. This excerpt belongs to a sample that is enriched for actives.

Target: DNA polymerase kappa (Homo sapiens) (UniProt Q9UBT6)
Sequence (Q9UBT6 whole entry, looked up): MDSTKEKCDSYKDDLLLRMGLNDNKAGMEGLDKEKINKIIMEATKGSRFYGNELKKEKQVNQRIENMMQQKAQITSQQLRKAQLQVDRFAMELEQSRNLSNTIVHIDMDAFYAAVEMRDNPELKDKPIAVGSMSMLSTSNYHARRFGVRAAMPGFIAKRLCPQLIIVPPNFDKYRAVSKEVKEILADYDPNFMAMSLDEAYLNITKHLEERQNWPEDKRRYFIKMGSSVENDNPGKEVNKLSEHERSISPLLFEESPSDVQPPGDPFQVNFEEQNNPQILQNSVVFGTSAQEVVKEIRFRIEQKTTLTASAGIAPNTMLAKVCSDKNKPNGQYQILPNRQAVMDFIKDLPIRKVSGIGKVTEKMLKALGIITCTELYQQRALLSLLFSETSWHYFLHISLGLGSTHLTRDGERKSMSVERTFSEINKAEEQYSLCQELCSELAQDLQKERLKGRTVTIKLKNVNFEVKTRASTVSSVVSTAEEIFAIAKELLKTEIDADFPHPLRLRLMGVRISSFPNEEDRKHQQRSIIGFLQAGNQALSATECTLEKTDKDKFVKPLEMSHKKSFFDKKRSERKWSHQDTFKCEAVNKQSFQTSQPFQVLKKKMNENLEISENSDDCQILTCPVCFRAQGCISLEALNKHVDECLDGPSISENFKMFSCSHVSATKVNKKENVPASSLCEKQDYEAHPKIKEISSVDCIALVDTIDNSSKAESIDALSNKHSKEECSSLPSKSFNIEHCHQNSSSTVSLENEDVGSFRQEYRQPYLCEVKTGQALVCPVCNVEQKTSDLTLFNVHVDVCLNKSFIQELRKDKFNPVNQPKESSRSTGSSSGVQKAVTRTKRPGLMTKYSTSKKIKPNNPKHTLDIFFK
Experiment: qHTS for Inhibitors of Polymerase Kappa
Conditions: purified Pol kappa, fluorescent DNA synthesis assay, 10 min; series mostly up to 107 µM; activity, negative = inhibition: at the top concentration
Summary of the method: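 Activity was followed as the change in fluorescence between reads at 0 and 10 min after starting the reaction with 50 nM substrate. Beforehand, 10 nM polymerase had been preincubated with compound for 15 min at room temperature.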
% is set by controls: 0 for no effect and ±100 for the full control effect; potency is the fitted concentration of half-maximal effect.

Potency, active:
Cc1cc(/C=N/Nc2ccc([N+](=O)[O-])cn2)c(C)n1-c1cccc(C(=O)O)c1 70.8 µM
CC(C)C1N=C2c3ccccc3N=C(SCC(=O)c3ccc(O)c(O)c3)N2C1=O (stereo not given) 20 µM
Cc1ccc(C)c(Nc2nnc(-c3ccc(C)c(S(=O)(=O)N4CCCCC4)c3)c3ccccc23)c1 79.4 µM
COc1ccccc1C(=O)N/C(=C/c1ccco1)C(=O)Nc1ccc(C(=O)O)cc1 50.1 µM
C=CCn1c(=S)[nH]c2scc(-c3ccco3)c2c1=O 22.4 µM
COc1cccc(NC(=O)COC(=O)/C=C/c2ccco2)c1 79.4 µM
O=C(CN1CCN(S(=O)(=O)c2cc(Cl)ccc2Cl)CC1)c1ccc(O)c(O)c1 28.2 µM
CN(C)CCNC(=O)c1ccc(Cl)c2cc3ccccc3nc12 50.1 µM
O=C(O)c1c(Br)c(Br)c(Br)c(Br)c1C1c2ccc(O)cc2Oc2cc(O)ccc21 1.12 µM
CCc1ccc(NC(=O)C2CCCN2S(=O)(=O)c2ccc3nc(-c4ccccc4)[nH]c3c2)cc1 (stereo not given) 89.1 µM
OCCNc1ncnc2oc(-c3ccco3)c(-c3ccco3)c12 11.2 µM
N#C/C(=C\c1ccc(O)c(O)c1)C(N)=O 10 µM
COc1ccccc1-n1c(-c2cc(-c3ccco3)[nH]n2)n[nH]c1=S 17.8 µM
Cc1ccc(/C([O-])=C(/C(=S)NCc2ccco2)[n+]2ccccc2)cc1[N+](=O)[O-] 25.1 µM

activity, negative = inhibition, inactive:
O=C(Nc1ccc([N+](=O)[O-])cc1)c1cnn2c1NC(=C1CC1)C=C2C(F)F -1.53%
CCN(c1ccc(Cl)cc1)S(=O)(=O)c1nnc(NC(=O)c2ccco2)s1 -1.12%
O=C(Nc1ccc2nc(SCCOc3ccccc3)sc2c1)c1ccco1 2.6%
Cc1noc(C)c1S(=O)(=O)Nc1ccc(C(=O)O)cc1 -5.57%
O=C(c1ccc(NS(=O)(=O)c2ccc3[nH]c(=O)[nH]c3c2)cc1)N1CCCCC1 -6.59%
COc1ccccc1CNc1ncncc1-c1cccc(NS(C)(=O)=O)c1 -0.267% [at 60.1 µM]
CC(C)C(N)C(=O)OCCOCn1cnc2c(=O)[nH]c(N)nc21 (stereo not given) -6.78% [at 60.1 µM]
Cc1ccc(-c2ncc(Cl)cc2-c2ccc(S(C)(=O)=O)cc2)cn1 1.36% [at 60.1 µM]
COc1cccc(Cn2c(=O)c(CCc3ccccc3)nc3cnc(N(C)C)nc32)c1 -9.05% [at 60.1 µM]
Cc1ccc(CNC(=O)CSC2=Nc3ccccc3C3=NC(C)C(=O)N23)cc1 (stereo not given) -4.01% [at 60.1 µM]
CCOC(=O)CSC1=Nc2ccccc2C2=NC(CCC(=O)NCc3ccc(F)cc3)C(=O)N12 (stereo not given) -3.99% [at 60.1 µM]
Cc1csc(-c2nc3ccccc3n2C)n1 -4.55% [at 19.4 µM]
COc1cc2nc(N3CCCN(C)CC3)nc(NC(C)C)c2cc1OC 10.2%
C=COC(=O)N1CCN(/[N+]([O-])=N/Oc2ccc([N+](=O)[O-])cc2[N+](=O)[O-])CC1 5.1%
Nc1ncnc2c1c(I)cn2[C@@H]1C[C@H](N)[C@@H](O)[C@H]1O -5.63% [at 60.1 µM]
CC1(C)OC2CO[C@]3(COS(N)(=O)=O)OC(C)(C)OC3C2O1 (stereo not given in full) 1.69% [at 60.1 µM]
COc1ccc(-c2cc(C(=O)NCc3cc(OC)c(OC)c(OC)c3)[nH]n2)cc1 3.81%
COc1cc(NC(=O)c2cc3ccc4cccnc4c3[nH]2)cc(OC)c1OC -25%
Nc1nc2nc(Cl)[nH]c2c(=O)[nH]1 -2.03% [at 60.1 µM]
Cc1ccc(Cl)cc1NC(=O)CCS(=O)(=O)c1ccc(Br)s1 -20.1%
COc1ccc(Cl)cc1NC(=O)CCC(=O)c1ccc(C)cc1 -5.69% [at 60.1 µM]
COc1ccccc1CNc1ncnc2ccc(-c3ccc4c(c3)OCO4)cc12 -7.16% [at 60.1 µM]
CC1(C)OC2CC3C4CCC5=CC(=O)CCC5(C)C4(F)C(O)CC3(C)[C@]2(C(=O)CCl)O1 (stereo not given in full) 2.42% [at 60.1 µM]
O=c1c(-c2ccc(F)cc2)nc2cnc(N3CCOCC3)nc2n1-c1ccccc1 -3.78% [at 60.1 µM]
CN(C)c1ccc(/C=C/c2c3ccccc3nc3ccccc23)cc1 -0.103%
CC(C)(C(=O)NO)c1ccccc1 11.2%
Fc1ccc(Cl)cc1-c1nc(Nc2ccncc2)c2nccnc2n1 -6.45% [at 60.1 µM]
COc1ccccc1CCn1c(=O)c(-c2cn(C)c3ccccc23)nc2cncnc21 -1.72% [at 60.1 µM]
CC(=O)CC(c1ccccc1)C1C(=O)Oc2ccccc2C1=O (stereo not given) -4.26% [at 60.1 µM]
CC(C)NC(=O)/C(C#N)=C\c1ccc(N(C)C)c(Br)c1 -14.2%
Cc1ccc(/C=C(\C#N)C(=O)Nc2cc(C)ccc2C)cc1 -9.83%
Cc1nnc2n1N=C(c1ccc3c(c1)NC(=O)CO3)CS2 5.52%
Nc1ncnc2nnsc12 -11.5%
C[C@H]1CCC[C@@]2(C)CCCC[C@]12O 9.76% [at 60.1 µM]
CCc1c2c(nc3ccc(O)cc13)-c1cc3c(c(=O)n1C2)COC(=O)[C@]3(O)CC 8.42% [at 60.1 µM]
COc1ccc(/C=C/c2ccccn2)cc1OC -24.3%
O=c1c(-c2cccs2)nc2cnc(Oc3ccccc3)nc2n1-c1ccccc1 8.26% [at 60.1 µM]
O=C(Nc1ccc(Cl)cc1)c1cnn2c1NC(=C1CC1)C=C2C(F)F -0.0234%
CC(C)[C@H]1CC[C@@H](C)C[C@H]1O -5.92% [at 19.4 µM]
C/C=C/NNC(=O)Cc1ccc(OC)cc1 8.17%
COc1cc2c(cc1OC)CC(=O)N(CCCN(C)C[C@H]1Cc3cc(OC)c(OC)cc31)CC2 3.96% [at 19.4 µM]
COc1cc(C(=O)N2CCOCC2)cc(OC)c1OC -0.831% [at 19.4 µM] and 0.0712% [at 19.4 µM]
CN(C(=N)N)c1ccc(/C=C2\C=Cc3ccccc32)cc1 0.144%
Cc1noc2ncnc(NCc3ccccc3Cl)c12 6.87%
COc1ccccc1CNc1ncncc1-c1cccnc1 -0.0728% [at 60.1 µM]
CC[C@H](C)[C@H](NC(=O)[C@@H](N)CCC(=O)O)C(=O)N[C@@H](CC(C)C)C(=O)N[C@@H](CC(=O)O)C(=O)N[C@H](C(=O)N1CCC[C@H]1C(=O)N[C@@H](CO)C(=O)N[C@H](C(=O)O)[C@@H](C)O)C(C)C 19.2% [at 60.1 µM]
CN1CCCC1CCO[C@@](C)(c1ccccc1)c1ccc(Cl)cc1 (stereo not given in full) 0.404% [at 60.1 µM]
Clc1ccccc1CSc1nncn2c1cc1occc12 -18.1%
COc1ccccc1CNc1ccnc(-c2c(C)noc2C)n1 5.78% [at 60.1 µM]
C/C=C/C=N/NC(=O)c1ccncc1 -3.32% [at 19.4 µM]
CN(c1ccccc1)S(=O)(=O)c1ccc(Cl)c(C(=O)OCC(=O)N2CCOCC2)c1 8.17%
